Measurements taken from PubChem BioAssay AID1570 (National Center for Advancing Translational Sciences (NCATS), 2009).
Results filed as inconclusive are left out. A call without a number means that no potency is given here. Calls of active or inactive are those of the source. The call rests on the fitted dose curve; in most records, active means well fitted inhibition curve with a large enough effect; inconclusive means small, poorly fitted or top-dose-only effect, or effect the other way; inactive means flat fitted curve, though single readings scatter.

Target: Thyroid hormone receptor beta (Homo sapiens) (UniProt P10828)
Sequence (P10828 whole entry, looked up): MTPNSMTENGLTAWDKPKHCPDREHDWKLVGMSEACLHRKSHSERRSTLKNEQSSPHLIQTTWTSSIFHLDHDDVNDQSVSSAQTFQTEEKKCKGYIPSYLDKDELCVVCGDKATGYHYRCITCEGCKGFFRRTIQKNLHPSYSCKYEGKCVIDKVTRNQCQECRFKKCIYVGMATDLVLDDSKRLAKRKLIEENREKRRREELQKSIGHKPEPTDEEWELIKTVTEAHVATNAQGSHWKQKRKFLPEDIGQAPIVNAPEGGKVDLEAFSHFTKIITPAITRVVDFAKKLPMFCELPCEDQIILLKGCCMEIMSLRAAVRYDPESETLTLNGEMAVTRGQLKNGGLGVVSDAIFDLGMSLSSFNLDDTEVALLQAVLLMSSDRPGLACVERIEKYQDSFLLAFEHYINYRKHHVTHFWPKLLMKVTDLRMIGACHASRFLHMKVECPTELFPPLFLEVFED
Test: Concentration Response Confirmation Assay for Inhibitors of the Interaction of Thyroid Hormone Receptor and Steroid Receptor Coregulator 2, Fluorescein Fluoroprobe
Excerpt: NIH Molecular Libraries Probe Production Network [MLPCN] NIH Chemical Genomics Center [NCGC] MLPCN Grant: DK058080 Assay Provider: R. Kip Guy, St. Jude Children's Research Hospital NCGC Assay Overview: Thyroid receptor (TR) regulates many homeostatic processes including basal metabolism, cardiovascular function, body weight, and lipid trafficking. TR modulators are potential therapeutics for obesity and hyperlipidemias but current thyroid analogs have undesirable side effects, particularly cardiac stimulation. To identify inhibitors that specifically prevent the interaction of TR with the steroid receptor coregulator 2 (SRC2), a fluorescence polarization assay was screened (Arnold et al., 2006). […] Small molecule inhibitors that block the interaction of TR and SRC2 are detected by a decrease in fluorescence polarization. […]
NCGC Assay Protocol Summary: Five uL/well 0.6 uM TRbeta and 20 nM SRC2 Fluorescein in protein buffer (20mM Tris hydrochloride, 100mM NaCl, 10% glycerol, 1mM EDTA, 0.01% NP-40, 1mM DTT, 1uM T3 and 5% DMSO) was dispensed into black solid 1536-well plates (Grenier) using a solenoid-based dispenser. […] The plates were read by an Envision (Perkin Elmer) to detect fluorescence polarization of SRC2 Fluorescein (480 nm excitation and 535 nm emission). […]

Row | Compound | Potency
1 | COP(=S)(OC)Oc1ccc([N+](=O)[O-])cc1 | 14.1 µM (active)
2 | CCn1nc(-c2cccs2)nc2c(=O)n(C)c(=O)nc1-2 | inactive
